High-throughput results: PubChem BioAssay, Sanford-Burnham Center for Chemical Genomics
A selection: hits, their analogues and other compounds. The true share with any hit is near 3%.
SENP7 block: SENP7 protease inhibitors, primary screen, biochemical, luminescence, uHTS; Sentrin-specific protease 7 (Homo sapiens), Q9BQF6; recombinant SENP7, Z-RLRGG-aminoluciferin luminescence, 40 min; inhibition, % at 5 µM; 330,000 tested, 1.5% active; AID 434973, 2010;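 active = inhibition above about 50% at the single test dose, limit read from the data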
PPC-1+TRAIL kill: compounds killing PPC-1 cancer cells with TRAIL present, primary screen, TRAIL potentiator project, ATPLite luminescence, uHTS; AID 1443, 2008; cell killing (% activity), % at 4 µM or 5 µM; PPC-1 cells + TRAIL, ATPLite viability luminescence; 220,000 tested, 0.41% active;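 active = cell killing above 50% in the first pass at 4 µM, then a duplicate retest at 5 µM averaging 50% or more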
SENP8 block-1: SENP8 protease inhibitors, primary screen, biochemical, luminescence | inhibition, % at 10 µM | 330,000 tested, 1.2% active | Sentrin-specific protease 8 (Homo sapiens), Q96LD8 | purified SENP8, Z-RLRGG-aminoluciferin cleavage | AID 2540, 2010; in the data active = inhibition above about 50%
SENP8 block-2: human SENP8 protease inhibitors, primary screen, biochemical, fluorescence, Nedd8 protein substrate, uHTS; inhibition, % at 20 µM; Sentrin-specific protease 8 (Homo sapiens), Q96LD8; 360,000 tested, 0.64% active; recombinant SENP8; in the data active = inhibition mostly above about 40%, no sharp cut-off; inactive = mostly below about 27%
TRAIL sens C8: viability loss with TRAIL in NB7+C8 cells, primary screen, TRAIL sensitizer project, cell-based, ATPlite luminescence | inhibition (viability loss, TRAIL sensitization), % at 10 µM | 360,000 tested, 1% active | AID 624354, 2012;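 active = compounds causing at least 50% loss of cell viability in the single-dose screen, relative to plate controls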
SENP6 block: SENP6 protease inhibitors, primary screen, biochemical, luminescence, uHTS | AID 2599, 2010 | Recombinant SENP6 catalytic domain, aminoluciferin luminescence | 330,000 tested, 1.8% active | inhibition, % at 10 µM | Sentrin-specific protease 6 (Homo sapiens), Q9GZR1;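 active = inhibition above about 50% at the single tested dose, limit read from the data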
Target sequence (Q9GZR1 628-1112 limits assumed): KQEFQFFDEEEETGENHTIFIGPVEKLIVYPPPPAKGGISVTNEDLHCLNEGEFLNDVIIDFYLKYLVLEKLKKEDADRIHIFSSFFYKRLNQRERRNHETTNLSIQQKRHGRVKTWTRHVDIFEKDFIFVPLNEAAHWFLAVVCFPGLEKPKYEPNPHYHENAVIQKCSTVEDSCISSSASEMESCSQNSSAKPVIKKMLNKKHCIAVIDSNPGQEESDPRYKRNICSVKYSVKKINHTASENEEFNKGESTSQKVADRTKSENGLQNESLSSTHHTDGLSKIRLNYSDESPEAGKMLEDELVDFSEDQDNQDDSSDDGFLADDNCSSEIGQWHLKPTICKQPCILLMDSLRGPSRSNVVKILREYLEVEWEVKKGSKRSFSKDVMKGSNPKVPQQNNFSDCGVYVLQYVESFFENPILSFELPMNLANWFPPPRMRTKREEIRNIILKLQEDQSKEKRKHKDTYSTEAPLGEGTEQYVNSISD
SENP8 confirm: SENP8 protease inhibitors, retest, confirmation, biochemical, luminescence, single concentration; shares compounds with SENP7 block; Recombinant SENP8, Z-RLRGG-aminoluciferin luminescence, 60 min; inhibition, % at 12.5 µM; 6,200 tested, 40% active; AID 488912, 2010;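 active = mean inhibition across replicates above about 50%, limit read from the data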
SENP6 confirm: SENP6 protease inhibitors, confirmation, biochemical, luminescence, single concentration; shares compounds with SENP7 block; recombinant SENP6, Z-RLRGG-aminoluciferin luminescence; inhibition, % at 12.5 µM; 6,200 tested, 58% active
SENP7 confirm: SENP7 protease inhibitors, retest, confirmation, biochemical, luminescence, single concentration; shares compounds with SENP7 block; recombinant SENP7, Z-RLRGG-aminoluciferin luminescence, 40 min; inhibition, % at 12.5 µM; 6,200 tested, 69% active; AID 488917, 2010
Casp3 select: caspase-3 protease inhibitors, confirmation, selectivity assay for SENP inhibitor project, biochemical, single concentration; shares compounds with SENP7 block; purified caspase-3, Z-DEVD-aminoluciferin luminescence, 60 min; inhibition, % at 12.5 µM; 6,200 tested, 60% active;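 active = mean inhibition above about 50%, limit read from the data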
SENP luc ctr: counter-screen for SENP inhibitors: luminescence interference; Pre-incubated SENP8/Z-RLRGG-aminoluciferin, luciferase luminescence interference; 6,200 tested, 39% active; inhibition, % at 12.5 µM; shares compounds with SENP7 block;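 active = mean inhibition above about 50% when retested at one dose, limit read from the data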
Hits are given with their value; i = inactive; nt = no result given.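 The calls were made as follows, unless noted: active = mean inhibition above about 50% in the one-dose retest (limit read from the data); inactive = the rest.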

SMILES	SENP7 block	PPC-1+TRAIL kill	SENP8 block-1	SENP8 block-2	TRAIL sens C8	SENP6 block	SENP8 confirm	SENP6 confirm	SENP7 confirm	Casp3 select	SENP luc ctr
O=C(CCCN1C(=O)/C(=C/c2ccc3c(c2)OCO3)SC1=S)Nc1cccc(C(=O)O)c1	i	nt	76	i	i	82	60	82	90	63	i
COc1ccsc1NC(=O)OCc1ccc(Cl)cc1	i	nt	i	i	i	50.5	57.9	56.3	84.5	55.2	62.5
Cc1ccc(NC(=O)CCn2ccc([N+](=O)[O-])n2)nc1	i	i	i	i	i	i	nt	nt	nt	nt	nt
COc1ccc(-c2cc(N3C(=O)Nc4ccccc4N3O)n[nH]2)cc1	i	i	i	i	i	i	nt	nt	nt	nt	nt
CN(C)CCn1cnc2c(c1=N)C(c1ccccc1)c1ccc3ccccc3c1O2 (stereo not drawn)	i	nt	i	i	i	i	nt	nt	nt	nt	nt
CCC(=O)Nc1ccc(NC(=O)c2ccc3c(c2)OCO3)cc1	i	i	i	i	i	i	nt	nt	nt	nt	nt
O=C(O)c1cccc(Nc2nc(N3CCOCC3)nc(N3CCOCC3)n2)c1	i	i	i	i	i	i	nt	nt	nt	nt	nt
CCOc1cc(/C=C2\C(=O)N(c3nc(-c4ccc(Br)cc4)cs3)N=C2c2ccccc2)ccc1O	i	i	i	i	i	51	i	i	i	i	i
Cc1nnc(N2C(=O)C(O)=C(C(=O)c3ccco3)C2c2ccc(C(C)(C)C)cc2)s1 (stereo not drawn)	i	i	i	i	i	86	i	i	i	i	i
CC(C)N(N=Nc1ccc([N+](=O)[O-])cc1)C(C)C	i	i	i	i	i	i	nt	nt	nt	nt	nt
COC(=O)[C@H]1C[C@@]2(O)CN(S(=O)(=O)c3ccc(C)cc3)C[C@@]2(OC(=O)NC2CC2)C[C@H]1C(=O)OC	nt	nt	nt	i	i	nt	nt	nt	nt	nt	nt
Cc1ccc(CN=c2c([N+](=O)[O-])nn(-c3ccc4c(c3)OCCO4)n2O)cc1	i	i	i	i	i	59	i	i	58	i	i
CCCCN1C(C)=CC(=C2C(=O)c3ccccc3C2=O)C=C1C	i	i	i	i	66.2	60.2	61.1	60.3	80.8	84.7	i
O=c1c2c(nc3cc(-c4cccc(Cl)c4)[nH]n13)CCC2	57	i	i	i	i	50	i	i	i	i	i
O=[N+]([O-])c1ccc(S(=O)(=O)Nc2ccccn2)cc1	i	nt	i	i	i	i	nt	nt	nt	nt	nt
Oc1ccc(N=Nc2n[nH]c(-c3ccccc3)n2)cc1	98	i	96	i	i	94	98	98	102	98	98
CCCS(=O)(=O)c1cnc(C2COc3ccccc3O2)nc1N (stereo not drawn)	94	nt	87	i	i	93	82	92	100	96	i
O=C(COC(=O)CNC(=O)c1ccccc1)Nc1nc(-c2ccccc2)cs1	i	i	i	i	i	i	nt	nt	nt	nt	nt
COc1ccc(/C=C/C(=O)c2ccc3c(c2)OCO3)c(OC)c1	83	i	i	i	56	84	87	78	94	i	66
O=C(Nc1ccc2c(c1)OCCO2)c1ccc(Cl)c(Cl)c1	67	nt	59	i	i	77	53	55	93	51	i
CN(C)c1ccc(-c2nc3cc(N)ccc3o2)cc1	95	nt	91	i	83	93	85	94	100	91	79
COC(=O)c1ccc(COC(=O)c2ccccn2)cc1	82	i	i	i	i	75	76	74	91	92	76
Cc1cc(=O)[nH]c(SCC(=O)NC2CCCCCC2)n1	i	nt	i	i	i	i	nt	nt	nt	nt	nt
COc1ccc(CCNC(=O)c2c(O)c3ccccc3[nH]c2=O)cc1	i	nt	i	i	i	i	nt	nt	nt	nt	nt
Cc1noc(C)c1C(=O)Nc1nc2ccc(Cl)cc2s1	94	nt	95	i	i	96	92	96	101	93	66
SMILES	SENP7 block	PPC-1+TRAIL kill	SENP8 block-1	SENP8 block-2	TRAIL sens C8	SENP6 block	SENP8 confirm	SENP6 confirm	SENP7 confirm	Casp3 select	SENP luc ctr
N/C(=N\OC(=O)/C=C/c1ccccc1Cl)c1ccccn1	89	i	86	i	i	95	91	90	100	85	88
CC(=O)c1ccc(-c2nc3ccccc3n2C)o1	i	i	i	i	i	i	nt	nt	nt	nt	nt
COc1ccc(OC)c(NC(=O)COC(=O)CCNc2ccccc2OC)c1	i	nt	i	i	i	i	nt	nt	nt	nt	nt
C=CCC[C@@H](Cc1ccc(F)cc1)C(=O)OC[C@@H](Cc1ccccc1)NC(=O)[C@@H](CC=C)CC(=O)N[C@@H](CO)Cc1ccccc1	i	nt	i	i	i	i	nt	nt	nt	nt	nt
O=C(Nc1ccccc1)OC[C@@H]1C=CS(=O)(=O)N1Cc1ccc(Br)cc1	nt	nt	nt	i	i	nt	nt	nt	nt	nt	nt
Cc1ccc(NC(=O)COc2ccc3c(c2)OCO3)c(Cl)c1	62	nt	i	i	i	i	i	i	i	i	i
O=C(Nc1ccc(-c2cn3ccccc3n2)cc1)c1ccc(Cl)cc1	i	i	i	i	i	i	nt	nt	nt	nt	nt
O=C(Nc1ccccc1)Nc1nnc([C@@H]2C[C@H](O)[C@@H](CO)O2)s1	nt	nt	nt	i	i	nt	nt	nt	nt	nt	nt
CSc1nsc(/C=C/Nc2cccc(Cl)c2)c1C#N	i	i	i	i	i	67	i	i	i	i	i
Cc1cc(C(=O)COc2cccc3cccnc23)c(C)n1C	i	i	i	i	i	79	i	i	i	i	i
COc1cc([N+](=O)[O-])cc(/C=N/NC(=O)c2cncc(Br)c2)c1O	67	i	64	i	i	89	81	76	96	84	52
O=C(O)CSCC(=O)Nc1ccc(-c2nc3ccccc3s2)cc1	92	i	92	i	i	94	96	96	101	96	96
COc1ccc2[nH]cc(/C=C/C(=O)c3ccccc3)c2c1	i	i	i	i	i	58	75	71	85	i	85
CC(C)Cc1ccc(CN2CCCC(NC(=O)CSc3nncn3C)C2)cc1 (stereo not drawn)	i	nt	i	i	i	i	nt	nt	nt	nt	nt
